Data on two compounds can be found in ChEMBL document CHEMBL1961873, “Compounds: GSK PKIS; Assays: Nanosyn kinase panel” (2012).

In test [1] the target is T1, Mitogen-activated protein kinase 12 (Homo sapiens) (UniProt P53778).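 Further: values are averaged p38gamma kinase inhibition readings, compounds tested at 1 µM.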
T1 sequence (whole entry): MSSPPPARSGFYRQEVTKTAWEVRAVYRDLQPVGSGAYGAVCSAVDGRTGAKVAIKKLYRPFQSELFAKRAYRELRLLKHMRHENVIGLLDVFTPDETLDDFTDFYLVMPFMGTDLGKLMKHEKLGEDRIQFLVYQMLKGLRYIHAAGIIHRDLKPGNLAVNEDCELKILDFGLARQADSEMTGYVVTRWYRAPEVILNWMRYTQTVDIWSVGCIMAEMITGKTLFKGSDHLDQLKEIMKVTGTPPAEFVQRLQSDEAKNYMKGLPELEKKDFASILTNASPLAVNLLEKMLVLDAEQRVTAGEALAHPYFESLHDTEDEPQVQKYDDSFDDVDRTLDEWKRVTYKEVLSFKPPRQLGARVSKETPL
The settings on record: at 1 µM.

In test [2] the target is SRSF protein kinase 1 (Homo sapiens) (UniProt Q96SB4). To be noted: at 0.1 µM.
Test [3] has the same target. To be noted: at 1 µM.
In test [4] the target is Phosphatidylinositol 4,5-bisphosphate 3-kinase catalytic subunit alpha isoform (Homo sapiens) (UniProt P42336). To be noted: at 0.1 µM.
Test [5] has the same target. To be noted: at 1 µM.
In test [6] the target is T2, Phosphatidylinositol 4,5-bisphosphate 3-kinase catalytic subunit delta isoform (Homo sapiens) (UniProt O00329).
T2 sequence (whole entry): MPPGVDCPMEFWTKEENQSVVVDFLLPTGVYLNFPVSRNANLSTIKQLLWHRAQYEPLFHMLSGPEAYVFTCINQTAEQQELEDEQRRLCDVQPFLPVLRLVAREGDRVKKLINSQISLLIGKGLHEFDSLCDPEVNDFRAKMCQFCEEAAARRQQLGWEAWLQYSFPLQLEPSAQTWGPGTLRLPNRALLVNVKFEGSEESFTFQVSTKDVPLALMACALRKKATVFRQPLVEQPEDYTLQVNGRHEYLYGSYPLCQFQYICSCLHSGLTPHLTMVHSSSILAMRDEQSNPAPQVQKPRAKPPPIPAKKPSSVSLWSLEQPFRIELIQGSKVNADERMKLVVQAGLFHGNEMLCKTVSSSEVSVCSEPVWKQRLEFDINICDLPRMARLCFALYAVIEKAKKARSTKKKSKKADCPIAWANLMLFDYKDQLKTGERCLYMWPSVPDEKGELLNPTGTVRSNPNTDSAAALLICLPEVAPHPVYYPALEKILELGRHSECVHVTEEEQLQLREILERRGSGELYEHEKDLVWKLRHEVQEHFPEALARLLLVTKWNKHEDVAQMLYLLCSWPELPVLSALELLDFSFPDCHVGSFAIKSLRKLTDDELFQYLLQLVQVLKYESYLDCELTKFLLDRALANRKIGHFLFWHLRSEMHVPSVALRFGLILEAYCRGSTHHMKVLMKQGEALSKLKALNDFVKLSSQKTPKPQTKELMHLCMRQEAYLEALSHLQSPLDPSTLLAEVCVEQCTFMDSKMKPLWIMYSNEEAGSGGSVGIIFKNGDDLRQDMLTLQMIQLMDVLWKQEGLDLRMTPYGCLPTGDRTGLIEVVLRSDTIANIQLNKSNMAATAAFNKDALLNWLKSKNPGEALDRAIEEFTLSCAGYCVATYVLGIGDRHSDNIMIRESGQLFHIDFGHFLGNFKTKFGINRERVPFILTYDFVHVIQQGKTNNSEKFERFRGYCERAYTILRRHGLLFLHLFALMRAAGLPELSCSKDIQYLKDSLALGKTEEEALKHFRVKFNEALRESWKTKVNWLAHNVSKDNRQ
The settings on record: at 0.1 µM.

For test [7], the target named is T2, Phosphatidylinositol 4,5-bisphosphate 3-kinase catalytic subunit delta isoform (Homo sapiens). The settings on record: at 1 µM.
Test [8] addresses Phosphatidylinositol 4-kinase beta (Homo sapiens) (UniProt Q9UBF8). To be noted: at 0.1 µM.
Test [9] has the same target. To be noted: at 1 µM.
Test [10] has as its target Sphingosine kinase 1 (Homo sapiens) (UniProt Q9NYA1). To be noted: at 0.1 µM.
The target is the same in test [11]. The settings on record: at 1 µM.
In test [12] the target is T3, Sphingosine kinase 2 (Homo sapiens) (UniProt Q9NRA0).
T3 sequence (whole entry): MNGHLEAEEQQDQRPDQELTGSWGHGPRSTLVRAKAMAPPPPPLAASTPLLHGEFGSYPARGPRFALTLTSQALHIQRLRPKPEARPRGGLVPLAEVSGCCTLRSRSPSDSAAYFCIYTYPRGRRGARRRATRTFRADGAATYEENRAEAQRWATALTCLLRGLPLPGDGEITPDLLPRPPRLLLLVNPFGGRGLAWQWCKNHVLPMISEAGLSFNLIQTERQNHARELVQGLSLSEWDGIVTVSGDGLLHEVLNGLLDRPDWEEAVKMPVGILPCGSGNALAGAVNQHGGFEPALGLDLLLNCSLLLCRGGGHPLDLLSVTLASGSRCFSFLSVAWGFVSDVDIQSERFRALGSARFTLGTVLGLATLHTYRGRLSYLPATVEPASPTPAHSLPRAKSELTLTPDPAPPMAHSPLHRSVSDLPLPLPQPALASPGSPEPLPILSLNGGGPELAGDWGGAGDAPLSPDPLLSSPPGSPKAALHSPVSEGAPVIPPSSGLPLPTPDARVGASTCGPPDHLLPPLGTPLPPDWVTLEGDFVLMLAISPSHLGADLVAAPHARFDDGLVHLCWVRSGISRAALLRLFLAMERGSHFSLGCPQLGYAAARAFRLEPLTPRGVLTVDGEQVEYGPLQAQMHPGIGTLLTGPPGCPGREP
The settings on record: at 0.1 µM.

The target of test [13] is T3, Sphingosine kinase 2 (Homo sapiens). The settings on record: at 1 µM.
Test [14] addresses Casein kinase II subunit alpha (Homo sapiens) (UniProt P68400). To be noted: at 0.1 µM.
Test [15] shares this target. To be noted: at 1 µM.
The target in test [16] is T4, Inhibitor of nuclear factor kappa-B kinase subunit alpha (Homo sapiens) (UniProt O15111).
T4 sequence (whole entry): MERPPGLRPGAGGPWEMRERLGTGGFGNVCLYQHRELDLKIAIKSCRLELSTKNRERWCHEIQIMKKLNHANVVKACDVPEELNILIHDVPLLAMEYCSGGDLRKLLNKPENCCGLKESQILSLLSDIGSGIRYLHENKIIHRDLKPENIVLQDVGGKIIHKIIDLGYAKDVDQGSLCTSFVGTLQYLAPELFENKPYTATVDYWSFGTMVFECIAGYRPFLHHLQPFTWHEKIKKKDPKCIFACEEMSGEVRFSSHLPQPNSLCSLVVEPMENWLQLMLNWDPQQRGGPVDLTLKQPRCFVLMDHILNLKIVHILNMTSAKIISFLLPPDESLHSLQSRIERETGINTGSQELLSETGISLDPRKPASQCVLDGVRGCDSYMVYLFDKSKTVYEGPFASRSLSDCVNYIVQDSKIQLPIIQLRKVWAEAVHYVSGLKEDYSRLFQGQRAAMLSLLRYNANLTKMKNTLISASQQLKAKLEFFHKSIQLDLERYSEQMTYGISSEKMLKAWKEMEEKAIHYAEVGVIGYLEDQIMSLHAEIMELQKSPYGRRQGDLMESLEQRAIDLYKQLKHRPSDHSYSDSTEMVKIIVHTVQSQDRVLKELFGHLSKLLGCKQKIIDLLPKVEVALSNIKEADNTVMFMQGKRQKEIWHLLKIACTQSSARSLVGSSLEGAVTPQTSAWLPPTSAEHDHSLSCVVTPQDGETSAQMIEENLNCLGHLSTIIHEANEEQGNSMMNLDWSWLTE
To be noted: at 0.1 µM.

For test [17], the target named is T4, Inhibitor of nuclear factor kappa-B kinase subunit alpha (Homo sapiens). The settings on record: at 1 µM.
Test [18] addresses T5, Inhibitor of nuclear factor kappa-B kinase subunit beta (Homo sapiens) (UniProt O14920).
T5 sequence (whole entry): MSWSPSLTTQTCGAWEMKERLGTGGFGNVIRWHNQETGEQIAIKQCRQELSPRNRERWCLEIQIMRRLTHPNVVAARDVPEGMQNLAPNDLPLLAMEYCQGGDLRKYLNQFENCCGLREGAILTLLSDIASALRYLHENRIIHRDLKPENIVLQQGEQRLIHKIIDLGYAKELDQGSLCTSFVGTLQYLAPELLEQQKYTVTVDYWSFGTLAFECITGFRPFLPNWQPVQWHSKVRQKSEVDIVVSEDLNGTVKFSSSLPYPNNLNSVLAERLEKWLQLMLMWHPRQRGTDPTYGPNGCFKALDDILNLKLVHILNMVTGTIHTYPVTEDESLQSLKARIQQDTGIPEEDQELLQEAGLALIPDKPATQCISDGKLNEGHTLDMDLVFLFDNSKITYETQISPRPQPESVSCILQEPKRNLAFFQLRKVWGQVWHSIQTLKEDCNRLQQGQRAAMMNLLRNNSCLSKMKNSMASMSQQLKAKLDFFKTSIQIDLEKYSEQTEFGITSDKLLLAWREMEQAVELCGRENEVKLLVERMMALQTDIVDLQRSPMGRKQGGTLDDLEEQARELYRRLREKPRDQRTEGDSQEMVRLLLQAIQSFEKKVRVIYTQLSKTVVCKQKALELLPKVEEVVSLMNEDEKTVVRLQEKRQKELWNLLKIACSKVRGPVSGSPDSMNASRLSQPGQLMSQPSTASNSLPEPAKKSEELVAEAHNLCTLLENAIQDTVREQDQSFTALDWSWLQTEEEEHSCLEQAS
The settings on record: at 0.1 µM.

Test [19] addresses T5, Inhibitor of nuclear factor kappa-B kinase subunit beta (Homo sapiens). To be noted: at 1 µM.
In test [20] the target is T6, Inhibitor of nuclear factor kappa-B kinase subunit epsilon (Homo sapiens) (UniProt Q14164).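 Further: mean inhibition of IKKε reported, from the GSK PKIS dataset.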
T6 sequence (whole entry): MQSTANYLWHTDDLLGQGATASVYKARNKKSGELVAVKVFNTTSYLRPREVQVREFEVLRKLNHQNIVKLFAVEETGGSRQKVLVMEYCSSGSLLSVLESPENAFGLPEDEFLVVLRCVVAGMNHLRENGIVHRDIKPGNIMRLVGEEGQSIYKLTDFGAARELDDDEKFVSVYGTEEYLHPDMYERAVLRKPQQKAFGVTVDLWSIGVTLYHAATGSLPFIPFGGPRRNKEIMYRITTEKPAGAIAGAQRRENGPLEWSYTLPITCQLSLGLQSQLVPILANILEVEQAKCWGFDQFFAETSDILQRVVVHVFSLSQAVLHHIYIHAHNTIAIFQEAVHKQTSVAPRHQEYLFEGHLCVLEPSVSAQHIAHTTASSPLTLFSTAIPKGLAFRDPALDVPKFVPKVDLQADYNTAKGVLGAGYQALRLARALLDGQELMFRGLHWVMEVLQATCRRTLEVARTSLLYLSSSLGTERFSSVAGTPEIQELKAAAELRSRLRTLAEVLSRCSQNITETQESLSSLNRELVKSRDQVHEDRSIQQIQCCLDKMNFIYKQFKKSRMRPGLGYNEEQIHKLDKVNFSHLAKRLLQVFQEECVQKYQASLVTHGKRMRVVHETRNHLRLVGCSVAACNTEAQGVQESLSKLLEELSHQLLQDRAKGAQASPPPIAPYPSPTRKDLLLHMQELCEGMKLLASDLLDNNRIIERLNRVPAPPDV
To be noted: at 0.1 µM.

Broadly, the inhibition is the change of the read-out against control, counted positive when it falls.

SMILES strings stand for the structures.

Casein kinase II subunit alpha (Homo sapiens), sequence (P68400 whole entry, looked up): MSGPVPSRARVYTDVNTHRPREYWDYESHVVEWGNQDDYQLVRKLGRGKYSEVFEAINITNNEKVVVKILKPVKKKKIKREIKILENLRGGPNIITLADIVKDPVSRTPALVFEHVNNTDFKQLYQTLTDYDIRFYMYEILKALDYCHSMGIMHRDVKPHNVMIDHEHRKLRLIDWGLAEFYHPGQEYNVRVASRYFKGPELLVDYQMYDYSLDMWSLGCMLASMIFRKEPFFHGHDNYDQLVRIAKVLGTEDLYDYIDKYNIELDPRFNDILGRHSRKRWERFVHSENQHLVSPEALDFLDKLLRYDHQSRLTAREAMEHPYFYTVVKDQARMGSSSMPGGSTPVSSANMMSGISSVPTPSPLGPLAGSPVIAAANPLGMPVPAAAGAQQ
Phosphatidylinositol 4,5-bisphosphate 3-kinase catalytic subunit alpha isoform (Homo sapiens), sequence (P42336 whole entry, canonical isoform): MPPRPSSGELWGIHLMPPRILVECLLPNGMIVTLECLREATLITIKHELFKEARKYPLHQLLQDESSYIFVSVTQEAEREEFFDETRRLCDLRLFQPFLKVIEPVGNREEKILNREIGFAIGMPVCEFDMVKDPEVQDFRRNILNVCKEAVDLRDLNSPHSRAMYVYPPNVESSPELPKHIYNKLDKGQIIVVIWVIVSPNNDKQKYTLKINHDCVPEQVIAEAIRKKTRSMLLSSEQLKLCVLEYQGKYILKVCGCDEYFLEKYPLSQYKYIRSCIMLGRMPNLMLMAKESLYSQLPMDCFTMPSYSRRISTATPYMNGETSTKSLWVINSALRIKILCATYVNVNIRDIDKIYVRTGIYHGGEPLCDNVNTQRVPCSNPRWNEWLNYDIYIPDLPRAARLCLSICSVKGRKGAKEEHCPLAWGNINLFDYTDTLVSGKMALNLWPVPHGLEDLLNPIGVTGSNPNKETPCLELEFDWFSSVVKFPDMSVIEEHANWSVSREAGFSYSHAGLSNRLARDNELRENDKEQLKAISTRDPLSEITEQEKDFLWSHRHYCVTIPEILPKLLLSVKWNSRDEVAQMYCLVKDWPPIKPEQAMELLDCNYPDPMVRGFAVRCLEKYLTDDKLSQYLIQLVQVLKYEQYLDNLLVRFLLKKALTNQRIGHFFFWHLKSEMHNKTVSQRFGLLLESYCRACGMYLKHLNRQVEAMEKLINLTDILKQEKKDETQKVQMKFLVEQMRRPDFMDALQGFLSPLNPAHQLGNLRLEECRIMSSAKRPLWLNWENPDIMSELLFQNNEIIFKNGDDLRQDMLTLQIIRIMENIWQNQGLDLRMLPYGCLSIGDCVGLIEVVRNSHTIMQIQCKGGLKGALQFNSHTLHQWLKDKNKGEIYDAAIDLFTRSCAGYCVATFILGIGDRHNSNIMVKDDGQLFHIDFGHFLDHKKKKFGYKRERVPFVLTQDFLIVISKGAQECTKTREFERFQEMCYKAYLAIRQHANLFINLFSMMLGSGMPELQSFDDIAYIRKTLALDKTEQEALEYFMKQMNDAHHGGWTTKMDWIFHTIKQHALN
Sphingosine kinase 1 (Homo sapiens), sequence (Q9NYA1 whole entry): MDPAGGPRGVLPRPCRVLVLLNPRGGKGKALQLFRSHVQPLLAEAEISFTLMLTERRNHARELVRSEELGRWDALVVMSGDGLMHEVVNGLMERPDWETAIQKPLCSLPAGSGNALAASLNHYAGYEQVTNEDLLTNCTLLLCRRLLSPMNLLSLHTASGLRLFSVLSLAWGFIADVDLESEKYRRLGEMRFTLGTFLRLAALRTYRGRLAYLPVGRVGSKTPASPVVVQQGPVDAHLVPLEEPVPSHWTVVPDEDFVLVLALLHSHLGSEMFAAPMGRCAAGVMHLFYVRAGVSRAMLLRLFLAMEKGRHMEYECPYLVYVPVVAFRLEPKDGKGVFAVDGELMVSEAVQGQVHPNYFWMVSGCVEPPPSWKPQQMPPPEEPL
Phosphatidylinositol 4-kinase beta (Homo sapiens), sequence (Q9UBF8 2-816 limits assumed): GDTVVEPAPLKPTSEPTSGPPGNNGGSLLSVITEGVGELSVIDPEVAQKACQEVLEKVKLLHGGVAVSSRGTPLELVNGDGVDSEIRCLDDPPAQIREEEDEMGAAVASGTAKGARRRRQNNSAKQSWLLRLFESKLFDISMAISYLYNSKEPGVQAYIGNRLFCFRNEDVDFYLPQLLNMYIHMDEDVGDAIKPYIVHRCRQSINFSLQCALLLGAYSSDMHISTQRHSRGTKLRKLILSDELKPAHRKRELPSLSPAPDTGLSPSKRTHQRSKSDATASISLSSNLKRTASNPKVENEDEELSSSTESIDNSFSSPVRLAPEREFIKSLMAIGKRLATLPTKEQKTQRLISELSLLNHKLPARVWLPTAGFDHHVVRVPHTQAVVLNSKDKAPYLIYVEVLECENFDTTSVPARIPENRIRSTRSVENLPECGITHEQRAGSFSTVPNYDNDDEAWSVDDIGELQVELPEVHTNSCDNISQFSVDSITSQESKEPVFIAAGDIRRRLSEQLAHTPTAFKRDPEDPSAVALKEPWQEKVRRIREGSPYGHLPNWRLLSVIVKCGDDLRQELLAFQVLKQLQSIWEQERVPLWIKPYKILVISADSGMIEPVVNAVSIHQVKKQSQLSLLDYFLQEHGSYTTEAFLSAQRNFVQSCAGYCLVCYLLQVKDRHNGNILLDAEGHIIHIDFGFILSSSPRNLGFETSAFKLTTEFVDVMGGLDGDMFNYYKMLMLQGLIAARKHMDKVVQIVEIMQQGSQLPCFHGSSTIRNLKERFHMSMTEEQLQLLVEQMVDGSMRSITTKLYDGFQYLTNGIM
SRSF protein kinase 1 (Homo sapiens), sequence (Q96SB4 whole entry): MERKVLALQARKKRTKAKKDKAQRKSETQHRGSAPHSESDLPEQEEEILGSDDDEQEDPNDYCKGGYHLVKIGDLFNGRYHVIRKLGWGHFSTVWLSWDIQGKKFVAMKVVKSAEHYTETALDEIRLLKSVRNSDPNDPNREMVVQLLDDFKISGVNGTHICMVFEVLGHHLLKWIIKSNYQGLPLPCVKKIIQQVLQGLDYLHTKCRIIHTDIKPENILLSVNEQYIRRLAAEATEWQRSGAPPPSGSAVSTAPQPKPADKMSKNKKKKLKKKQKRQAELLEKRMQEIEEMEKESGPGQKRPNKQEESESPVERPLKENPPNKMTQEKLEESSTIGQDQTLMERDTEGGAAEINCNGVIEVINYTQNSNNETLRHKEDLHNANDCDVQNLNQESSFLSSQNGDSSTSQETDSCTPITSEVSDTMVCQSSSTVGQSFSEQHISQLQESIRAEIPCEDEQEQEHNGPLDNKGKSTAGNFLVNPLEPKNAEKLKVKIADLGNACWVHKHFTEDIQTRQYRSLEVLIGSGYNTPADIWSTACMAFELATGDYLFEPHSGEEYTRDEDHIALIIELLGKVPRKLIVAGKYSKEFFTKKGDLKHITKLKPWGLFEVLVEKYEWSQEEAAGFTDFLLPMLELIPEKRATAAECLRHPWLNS

As for `CCCN1CCC=C(c2ccc(Nc3nc(Nc4ccccc4C(N)=O)c4cc[nH]c4n3)c(C)c2)C1`, the inhibition was 6.14% in [1]; -2.75% in test [2]; 12% in test [3]; 4.1% in [4]; 19.9% in test [5]; 1.79% in [6]. Besides, the inhibition is 17.8% in [7]; -1.7% in test [8]; -0.01% in test [9]; 0.57% in test [10]; 1.28% in test [11]; -1.02% in [12]. The inhibition in test [13] was determined as 0.04%; in [14], 33.7%; in test [15], 72%; in test [16], 13.6%; in test [17], 16%; in [18], 5.1%. Besides, the inhibition is 8.74% in test [19] and 9.65% in [20].
`CCCN1CCC(Oc2cc(Nc3nc(Nc4cccc(F)c4C(N)=O)c4cc[nH]c4n3)c(OC)cc2Cl)CC1`: the inhibition is 0.42% in test [1]; -0.3% in test [2]; -0.85% in test [3]; -1.23% in [4]; -1.07% in test [5]; -0.45% in test [6]. Moreover, the inhibition in test [7] was 0.08%; in test [8], 3.96%; in test [9], -2.71%; in test [10] it was 0.48%; in test [11], 0.63%; in [12] it was -0.36%. Also, the inhibition in test [13] was 0.09%; in test [14], 0.96%; in test [15] it was 7.7%; in [16], -0.06%; in test [17] it was -9.18%; in test [18] it was -1.77%. The inhibition in test [19] is -4.88%; in [20], -2.26%.
